The results in this text go back to PubChem BioAssay.

Values without a mark were called inactive.

The nature of the experiment: resazurin metabolic signal in A549 cells – cell-based, resazurin fluorescence, 24 h, PK04 Diversity Set, profiling panel (AID 1171). Note: test concentration not given here. The note with it: A549 viability, higher = more signal, called active from +8 up or from −8 down. Background: Resazurin is reduced to fluorescent resorufin, in cell work by metabolically active cells.
Turning to `COC(=O)[C@@]1(Cc2ccc(OC)cc2)[C@H]2c3cc(C(=O)N(C)C)n(Cc4ccc(C)o4)c3C[C@H]2CN1C(=O)c1ccccc1`, the z-score is -0.21. As to `CCCCCN1CC=CC23O[C@@H]4/C=C\CCC(C)OC(=O)C4[C@H]2C(=O)N(C(CO)C(C)C)[C@@H]3C1=O` (stereo partly specified), the z-score was 0.829. Consider `CCOC(=O)C[C@H]1[C@H](OC(=O)c2ccccc2-c2ccccc2)[C@@H](NC(=O)c2ccc3ccccc3n2)c2cc(OCCCO)ccc2N1C(=O)Cc1ccc(OC)cc1`, for which the z-score is 0.0225. As for `O=C1OCCC/C=C\[C@H]2OC34C=CCN(c5ccc6ccccc6c5)C(=O)[C@H]3N(CCO)C(=O)[C@@H]4C12` (stereo partly specified), the z-score was -1.48. In the case of `O=C1N(Cc2ccccc2)c2ccccc2C[C@]12N=C(c1ccc(OCCCO)cc1)O[C@@H]2c1ccccc1`, the z-score is -2.07. For the molecule `O[C@@H](Cc1ccccc1)[C@@H](/C=C/C1CC1)N(CC#Cc1ccccc1)Cc1ccccc1Br`, the z-score is 1.62.

As for `O=C(C1N=C(c2ccc(OCCCO)cc2)N(c2ccccc2)O1)N1CCCCC1` (stereo unspecified), the z-score was 1.07. `CC(C)[Si]1(C(C)C)OCc2cc(-c3ccc(-c4ccc(Cl)c(Cl)c4)o3)nc(-c3ccccc3)c21`: the z-score was 0.793. As to `COc1ccc([Si](C)(C)[C@@H]2[C@@H](CCO)O[C@]3(C(=O)N(Cc4ccccc4)c4ccc(NC(=O)[C@H](C)O)cc43)[C@H]2C)cc1`, the z-score was -3.3. With `COc1cc(NN2C(C(O)c3ccc(N(C)C)cc3)C=CC3C(=O)N(c4ccccc4)C(=O)C32)cc(OC)c1OC` (stereo unspecified) the figure was -0.815.

`Cn1cccc1C(O)C1C=CC2C(=O)N(c3ccccc3)C(=O)C2N1Nc1ccccc1` (stereo unspecified): the z-score is -0.386. The same measure for `CCOC(=O)C=Cc1cccc(C)c1O`: -0.871; for `COC(=O)C1=CC(CCCO)=CC(c2cccs2)N(Cc2cccc(OC(F)(F)F)c2)C=C1C(=O)OC` (stereo unspecified): -0.257. The same measure for `[N-]=[N+]=Nc1ccccc1[C@@H]1OC(c2ccc(OCCCO)cc2)=N[C@]1(Cc1ccccc1)C(=O)N1CCCCC1`: -1.61; for `C=CCNC(=O)[C@@H]1[C@H]2C(=O)O[C@H](c3ccccc3)[C@H](c3ccccc3)N2[C@H](c2ccc(O)cc2)[C@@]12C(=O)N(C(=O)OCCOC)c1ccc(C#CC3=CCCCC3)cc12`: -0.966. Consider `CCOC(=O)C[C@H]1[C@H](OC(=O)c2cc3ccccc3oc2=O)[C@@H](NC(=O)CC(C)C)c2cc(OCCCO)ccc2N1C(=O)c1ccc2ccccc2n1`, for which the z-score was -0.103.

For `NCCCCCNC(=O)[C@@H]1C[C@@H]2C(=O)N[C@@H](CCCCN)C(=O)N2[C@@H]1c1ccc(O)cc1`, the z-score was 0.0497. As to `CC(C)C(CO)N1C(=O)[C@@H]2C3C(=O)OCCC/C=C\[C@H]3OC23C=CCN(Cn2nnc4ccccc42)C(=O)[C@@H]13` (stereo partly specified), the z-score was 0.173. With `[N-]=[N+]=NCc1ccccc1C[C@@]1(C(N)=O)N=C(c2ccc(OCCCO)cc2)O[C@@H]1c1ccccc1`, the z-score is -1.08.

Consider `CCOC(=O)C[C@H]1[C@H](OC(=O)c2ccc(C(=O)c3ccccc3)cc2)[C@@H](NC(=O)CC(C)C)c2cc(OCCCO)ccc2N1C(=O)c1ccccc1`, for which the z-score is 0.256. The same measure for `CC(C)[Si](C#C[Si](C(C)C)(C(C)C)C(C)C)(O[C@H](c1ccccc1)c1cn(Cc2ccccc2)nn1)C(C)C`: 1.77; for `COC(=O)C/C=C/C[C@]1(O)C(=O)N(C)c2ccccc21`: 0.946; for `CN1C(=O)C2C=CC(C(O)c3cccn3C)N(Nc3ccc([N+](=O)[O-])cc3[N+](=O)[O-])C2C1=O` (stereo unspecified): -1.03. With `C=CCN1Cc2ccccc2[C@@H]2OC(c3ccc(OCCCO)cc3)=N[C@]2(CC=C)C1=O`, the z-score was 0.0576. For the molecule `CCCC=C(CCC)[C@@H](NP(=O)(c1ccccc1)c1ccccc1)c1ccc(-c2ccccc2)cc1`, the z-score was 0.647. On to `C=C(COC)C(=O)CC[C@@H](OC(C)=O)c1cccc(OCCO)c1`, for which the z-score is 0.387.

With `CCOC(=O)C1=CC[C@@H](c2ccccc2F)N(S(=O)(=O)c2ccc(C)cc2)[C@H]1c1ccccc1`, the z-score was 2.12.

With `O=C1O[C@H](c2ccccc2)[C@H](c2ccccc2)N2[C@H]1[C@@H](C(=O)O)[C@]1(C(=O)Nc3ccc(C#CCCO)cc31)[C@H]2c1ccccc1OCCO`, the z-score was -0.0294. With `COc1cc2c(cc1O)C(C1CC1)N(C)CC2` (stereo unspecified) the figure was -0.348. On to `COC(=O)[C@@]1(Cc2ccc(OC)cc2)[C@H]2c3cc(C(=O)N4CCCC4)n(CCO)c3C[C@H]2CN1C(=O)c1ccccc1`, for which the z-score was -1.07. With `[N-]=[N+]=Nc1ccccc1C[C@]1(C(=O)N2CCOCC2)COC(c2ccc(OCCCO)cc2)=N1` the figure was 1.63; with `O=C1C2C=CC(C(O)c3ccco3)N(Nc3ccccc3F)C2C(=O)N1c1ccccc1` (stereo unspecified), 0.279. `CCCCCN1CC=CC23O[C@@H]4/C=C\CCCOC(=O)C4[C@H]2C(=O)N(C(C)CO)[C@@H]3C1=O` (stereo partly specified): the z-score is 0.423. `COC(=O)c1c(CC[C@@H](CO)NC(=O)N2CCC[C@H]2Cn2cc(C3(O)CCCCC3)nn2)oc(C(C)=O)c1C(=O)OC`: the z-score is -0.168. In the case of `CCCCNC(=O)c1ccc(C#CC(C)(C)C)c(OC(C)=O)c1`, the z-score is -0.654. Regarding `COc1ccccc1CN1C(=O)c2ccccc2[C@](Cc2ccccc2I)(C(=O)O)[C@@H]1c1ccc(CO)cc1`, the z-score is -0.17.
